A short description of assay [1]: compound effects on lung adenocarcinoma cell viability – A549, calcein-AM fluorescence, 48 h, basal, profiling panel (AID 1162). The note with it: higher = more signal.
Assay [2] can be described thus: compound effects on differentiated 3T3-L1 adipocyte viability – cell-based, 3T3-L1 adipocytes, calcein-AM fluorescence, 48 h, basal, profiling panel (AID 1163). To be noted: 3T3-L1 adipocytes viability, higher = more signal.
Assay [3] can be described thus: compound effects on hepatocellular carcinoma cell viability – HepG2, calcein-AM fluorescence, 48 h, basal, profiling panel (AID 1164). To be noted: higher = more signal.
Assay [4] in a line: compound effects on multiple myeloma cell viability – MM1S, calcein-AM fluorescence, 48 h, basal, profiling panel (AID 1165).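 Further: viability of MM1S multiple myeloma cells under basal unstimulated conditions.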 The note with it: higher = more signal.
Assay [5] is described as follows: calcein-AM signal in unstimulated myeloma cells – cell-based, calcein-AM fluorescence, 48 h, PK04 Diversity Set, profiling panel (AID 1166).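 Further: cells grown under basal conditions without added stimulus.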 To be noted: RPMI8226 myeloma viability, higher = more signal.
A short description of assay [6]: JC-1 mitochondrial signal, unstimulated HepG2 cells – cell-based, JC-1 fluorescence, 24 h, 100 nL compound, profiling panel (AID 1167). To be noted: HepG2 mitochondrial potential, higher = more signal.
A short description of assay [7]: JC-1 mitochondrial signal, unstimulated adipocytes – cell-based, JC-1 fluorescence, 3T3-L1 adipocytes, 24 h, 100 nL compound, profiling panel (AID 1168). The note with it: JC-1 mitochondrial fluorescence, higher = more signal, called active from +8 up or from −8 down.
Assay [8] is described as follows: JC-1 mitochondrial signal, unstimulated myeloma cells – cell-based, JC-1 fluorescence, RPMI8226, 24 h, 100 nL compound, profiling panel (AID 1169). The note with it: JC-1 mitochondrial potential fluorescence, higher = more signal.
Assay [9] in a line: JC-1 mitochondrial signal, unstimulated MM1S myeloma – cell-based, JC-1 fluorescence, 24 h, 100 nL compound, profiling panel (AID 1170). To be noted: MM1S mitochondrial potential, higher = more signal.
Assay [10] in a line: resazurin metabolic signal in A549 cells – cell-based, resazurin fluorescence, 24 h, PK04 Diversity Set, profiling panel (AID 1171). The note with it: A549 viability, higher = more signal, called active from +8 up or from −8 down. In general terms: Resazurin is reduced to fluorescent resorufin, in cell work by metabolically active cells.

Z-score data for 16 molecules are collected here from PubChem BioAssay.

Calls of active or inactive are those of the source.
Further: test concentration not given here.

Regarding `CC(C)c1ccc(NN2C(C(O)C3CCCCC3)C=CC3C(=O)N(c4ccccc4)C(=O)C32)cc1` (stereo not given), the z-score is 0.19 in [1]; -1.19 in assay [2]; 1.41 in assay [3]; -0.381 in assay [4]; -0.886 in [5]; -1.49 in assay [6]. For the same molecule, the z-score in assay [7] was -0.176 (inactive); in [8], 0.227; in assay [9], -1.36; in [10], -0.519 (inactive).
Consider `[N-]=[N+]=Nc1ccccc1C[C@]1(C(N)=O)COC(c2ccc(OCCCO)cc2)=N1`, for which the z-score in assay [1] was -0.193; in assay [2] it was 0.936; in [3], 0.0027; in assay [4], -0.286; in assay [5] it was -0.334; in assay [6], 0.253. Besides, the z-score was -0.298 (inactive) in [7], -0.964 in assay [8], -0.942 in assay [9] and 0.246 (inactive) in assay [10].
Take `COCCCNC(=O)[C@]1(Cc2ccccc2CN=[N+]=[N-])N=C(c2ccc(OCCCO)cc2)O[C@@H]1c1ccccc1N=[N+]=[N-]`: the z-score in assay [1] is -0.532; in assay [2], -0.541; in assay [3], -0.576; in assay [4], -2.96; in [5], -3.93; in assay [6], 1.27. Also, the z-score in assay [7] is 1.16 (inactive); in assay [8], -1.12; in assay [9], -2.77; in [10] it was -2.12 (inactive).
For `Cc1ccc(S[C@]2(C(=O)NC(C)C)CC(=O)N(Cc3ccccc3)[C@@H]2c2ccc(CO)cc2I)cc1`, the z-score in assay [1] was 0.15; in [2] it was 0.547; in assay [3] it was 1; in [4], -2.02; in [5], -1.69; in assay [6] it was 0.744. For the same molecule, the z-score in assay [7] was 0.98 (inactive); in assay [8], -0.25; in assay [9], -1.23; in [10], -1.13 (inactive).
Turning to `O=C1O[C@H](c2ccccc2)[C@H](c2ccccc2)N2[C@H]1[C@@H](C(=O)N1CCN(c3ncccn3)CC1)[C@]1(C(=O)Nc3ccc(C#CC4(O)CCCCCC4)cc31)[C@H]2c1ccc(O)cc1`, the z-score in assay [1] was 1.84; in assay [2], 0.783; in assay [3], 1.58; in assay [4], 0.0827; in [5], -0.153; in assay [6] it was -0.553. Moreover, the z-score in assay [7] is -0.166 (inactive); in assay [8], -0.259; in [9] it was 0.18; in [10], 1.17 (inactive).
Take `C#CCN(C(=O)OC(C)(C)C)[C@H](CO)c1ccccc1`: the z-score in assay [1] was -0.413; in assay [2], -0.24; in assay [3], -1.51; in assay [4] it was -0.404; in assay [5], -0.404; in assay [6], -1.16. Moreover, the z-score in assay [7] was 0.0135 (inactive); in assay [8], 0.136; in [9], -0.125; in [10], 0.659 (inactive).
Take `CS(=O)(=O)CCOC(=O)C1=CC(CCCO)=CC(C2CC2)N(Cc2sc3ccccc3c2Cl)C=C1C(=O)OCCS(C)(=O)=O` (stereo not given): the z-score in assay [1] was -0.768; in assay [2] it was 0.968; in assay [3] it was -0.344; in assay [4], -3.24; in assay [5], -3.05; in assay [6], 1.67. Moreover, the z-score in assay [7] was 0.182 (inactive); in assay [8] it was -0.843; in assay [9] it was -1.27; in [10], 0.459 (inactive).
As to `[N-]=[N+]=NCc1ccccc1[C@H]1OC(c2ccc(OCCCO)cc2)=N[C@@]1(CCS(=O)(=O)c1ccccc1)C(=O)NCCN1CCOCC1`, the z-score in assay [1] was 1.69; in assay [2], -0.328; in [3], 1.14; in [4], -1.03; in assay [5] it was 0.511; in assay [6] it was 0.418. For the same molecule, the z-score is -0.221 (inactive) in [7], -0.556 in [8], -0.801 in assay [9] and 0.0651 (inactive) in [10].
`COCCCNC(=O)[C@]1(Cc2ccccc2N=[N+]=[N-])N=C(c2ccc(OCCCO)cc2)O[C@@H]1c1ccccc1`: the z-score in assay [1] is -0.751; in assay [2], 0.16; in [3], -0.757; in assay [4] it was -3.22; in [5], -3.9; in assay [6], 2.34. Moreover, the z-score in assay [7] was 1.84 (inactive); in assay [8], -1.27; in [9], -0.774; in assay [10] it was 0.345 (inactive).
With `COCCOC(=O)N1C(=O)[C@@]2(c3cc(C#CCCO)ccc31)[C@H](c1ccc(O)cc1)N1[C@H](c3ccccc3)[C@H](c3ccccc3)OC(=O)[C@H]1[C@@H]2C(=O)NC[C@H](O)c1ccccc1`, the z-score in [1] is 1.7; in assay [2], 0.617; in [3], 1.2; in [4], 0.0034; in assay [5] it was -0.409; in [6] it was -0.424. Further, the z-score in assay [7] is -1.55 (inactive); in [8], -0.429; in assay [9] it was -0.841; in assay [10] it was 0.908 (inactive).
Regarding `CN1C2C=C(c3ccc(CO)cc3)C(C3C(=O)N(C(N)=O)C(=O)C32)C1C1CC1` (stereo not given), the z-score in assay [1] is -0.497; in [2], 0.0457; in assay [3], -0.157; in assay [4], 0.341; in [5] it was -0.773; in assay [6] it was -0.391. For the same molecule, the z-score in assay [7] was -0.242 (inactive); in assay [8] it was -0.482; in assay [9], 0.326; in assay [10], 0.182 (inactive).
Take `O=C(CS)NCCCCCCNC(=O)[C@H]1C[C@H]2C(=O)NCC(=O)N2[C@H]1c1cccc(OCCO)c1`: the z-score was -0.109 in assay [1]; 1.18 in assay [2]; -0.232 in assay [3]; -0.436 in assay [4]; -1.09 in assay [5]; -0.407 in assay [6]. In addition, the z-score in assay [7] was 0.225 (inactive); in assay [8], 0.211; in [9] it was -0.497; in assay [10] it was -0.15 (inactive).
In the case of `CC1CC/C=C\[C@H]2OC34C=CCN(C(C)C)C(=O)[C@H]3N(C(C)CO)C(=O)[C@@H]4C2C(=O)O1` (stereo not given in full), the z-score in [1] is -0.784; in assay [2], 0.534; in assay [3], 0.517; in assay [4] it was -0.245; in assay [5], 0.819; in assay [6], 0.674. Also, the z-score is 0.164 (inactive) in assay [7], 0.851 in [8], -0.869 in assay [9] and 0.574 (inactive) in assay [10].
For `COC(=O)c1ccc(OC)c(/C=C\CC(OC(=O)c2ccncc2)c2ccccc2)c1` (stereo not given), the z-score was 1.46 in [1]; -0.347 in [2]; 1.04 in assay [3]; -1.64 in [4]; -1.5 in assay [5]; 0.615 in assay [6]. In addition, the z-score was 0.202 (inactive) in [7], -0.177 in assay [8], 0.148 in [9] and 0.271 (inactive) in assay [10].
For the molecule `CCCC[C@@H](O)C1=C(C)Cn2c(=O)n(-c3ccccc3)c(=O)n2[C@H]1CO`, the z-score is 1.38 in assay [1]; 0.345 in assay [2]; 0.108 in [3]; 0.548 in assay [4]; 0.617 in assay [5]; 0.372 in [6]. For the same molecule, the z-score in assay [7] is 0.276 (inactive); in assay [8], -0.347; in assay [9], -0.804; in assay [10], -1.16 (inactive).
Consider `COc1ccc([Si](C)(C)[C@H]2[C@H](CC(=O)N3CCC[C@H]3CO)O[C@@]3(C(=O)N(Cc4cccc(N5CCCCC5=O)c4)c4ccccc43)[C@@H]2C)cc1`, for which the z-score in assay [1] was 0.239; in assay [2], 0.112; in assay [3] it was -0.134; in [4], -2.65; in assay [5], -3.15; in [6] it was 2.8. Further, the z-score was 0.0592 (inactive) in assay [7], -0.893 in [8], 0.286 in assay [9] and 0.423 (inactive) in [10].
